Compound activity as filed in PubChem BioAssay.
Sampled rows, rich in hits. Any-hit rate of the full collection: about 1.7%.
TRHR enhancer: allosteric enhancers of human TRH receptor; P34981; TRHR cells, fluo-8 calcium fluorescence, EC20 TRH enhancement; enhancement, % at 2 µM; 360,000 tested, 0.66% active; in the data active = enhancement above about 30%
Target sequence (P34981 whole entry, looked up): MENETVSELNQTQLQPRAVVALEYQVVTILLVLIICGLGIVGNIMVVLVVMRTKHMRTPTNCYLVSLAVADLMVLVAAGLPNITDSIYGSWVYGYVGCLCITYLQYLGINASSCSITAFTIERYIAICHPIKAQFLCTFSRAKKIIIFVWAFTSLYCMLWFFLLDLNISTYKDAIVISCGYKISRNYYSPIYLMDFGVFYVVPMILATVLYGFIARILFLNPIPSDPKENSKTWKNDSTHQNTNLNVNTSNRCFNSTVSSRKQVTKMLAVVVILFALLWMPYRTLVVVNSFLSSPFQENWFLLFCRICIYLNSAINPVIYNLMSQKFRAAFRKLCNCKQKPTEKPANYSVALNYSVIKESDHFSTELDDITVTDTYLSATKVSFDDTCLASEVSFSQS
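TRHR-expressing cells loaded with fluo-8 calcium dye were read kinetically (ex 480/em 530) during compound addition, then stimulated with an EC20 of TRH (10 nM final). Enhancement of the Gq-mediated intracellular calcium response was scored.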
KCNH2 3.1 block: KCNH2 3.1 (human) potassium channel inhibition | U2OS KCNH2 3.1, thallium flux FluxOr; stronger effect = lower value | activity change, % (tested at about 1.8 µM) | 340,000 tested, 0.95% active;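 active = maximum activity change below -70%; inconclusive = maximum activity change from -70% to -50%; inactive = maximum activity change above -50%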;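 also: thallium influx rate constant from kinetic fluorescence after stimulation buffer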
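Kinetic fluorescence (2 min after stimulation buffer) measures Tl+ influx through KCNH2 3.1 expressed by viral transduction in U2OS cells; the rate constant is normalized against DMSO controls serving as positive and negative references.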
KCNH2 WT inh: inhibitors of human wildtype KCNH2 potassium channel; Q12809; U2OS, BacMam KCNH2, thallium flux FluxOr; stronger effect = lower value; activity change, % at 1.84 µM; 340,000 tested, 0.37% active; AID 720551;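 active = maximum activity change below -70%; inconclusive = maximum activity change between -70% and -50%; inactive = maximum activity change above -50%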
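U2OS cells were transduced with wild-type KCNH2 virus (2.03 x 10^8 / mL) for 4 h at room temperature, then cultured overnight at 37 C. Thallium flux was read with FluxOr dye. Rate constants were normalized to DMSO controls.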
TRPML1 blocker: human mucolipin-1 channel inhibition | Q9GZU1 | TRPML1-inducible cells, Ca2+ dye fluorescence, FDSS; stronger effect = lower value; inhibition of EC80 agonist-evoked calcium signal | activity change, negative = inhibition, % (test concentration not listed) | 390,000 tested, 0.02% active; in the data active = activity change below about -50%; inconclusive = between about -30% and that limit;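 also: stimulus is agonist 54-4 at its EC80 concentration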
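TRPML1-DL cells, Tet-induced overnight (~16 h, 37 °C) at 1,500 cells/well, were loaded with Ca8 no-wash dye plus quencher for 45-90 min at room temperature. Compounds were pinned during FDSS kinetic reading; agonist 54-4 at EC80 (4 uM final) then added.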
TRHR agonist: TRH receptor (human) agonism | activation, % at 2 µM | P34981 | 360,000 tested, 0.18% active | TRHR cells, calcium flux fluo-8, FDSS agonist mode; in the data active = activation above about 30%
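Fluo-8-loaded TRHR cells; 10 s baseline, compound added, kinetic Ca2+ fluorescence read 1/s, agonist mode.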
TRPML1 ag: agonists of human TRPML1 channel | TRPML1-expressing cells, Ca2+ dye fluorescence, FDSS | activation, % (concentration not given with the values) | 410,000 tested, 0.12% active; in the data active = activation above about 50%; inconclusive = mostly about 30% to 49%
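Agonist activity was taken from a 110 s kinetic Ca2+ dye read on the FDSS after pinning compounds onto TRPML1-DL cells. The cells were seeded at 1,500/well with Tet inducer, incubated about 16 h, then dye-loaded at room temperature.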
A number is an active result; 0 = inactive; ? = inconclusive; - = not tested or not shown.

SMILES	TRHR enhancer	KCNH2 3.1 block	KCNH2 WT inh	TRPML1 blocker	TRHR agonist	TRPML1 ag
COc1cc(OC)cc(-c2c(-c3cccs3)c3cc(-c4ccc5[nH]ccc5c4)ccc3n2C)c1	40	0	0	0	0	0
Cc1cc(C)c2c(CN3CCN(Cc4ccc5c(c4)OCO5)CC3)cc(=O)oc2c1C	0	-92	0	0	0	0
COc1ccc(C(C)=O)cc1CSc1nnc(Nc2ccccc2C)s1	0	-117	0	0	0	0
COc1cc2c(cc1OC)C(c1ccc(C(F)(F)F)cc1)CC(=O)N2 (centres undefined)	0	0	0	0	0	0
Cc1ccc(OCCN2CCCC2)cc1	33	0	0	0	0	0
CCOc1ccc2nc(N3CCC(C(=O)N4CCN(C(=O)c5ccco5)CC4)CC3)sc2c1	0	-77	0	0	0	0
CCOc1ccc(-c2nnc(SCC(=O)NC3CCCCC3)nc2-c2ccc(OCC)c(OC)c2)cc1OC	0	-	-	0	0	0
CCOc1ccc(CN2CCN(CCCc3ccccc3)CC2CCO)cc1 (centres undefined)	0	0	-81.5	0	0	0
COc1cc2nc(Cl)nc(NC3CCN(C)CC3)c2cc1OC	-	-	-	-	-	0
Cc1ccc(S(=O)(=O)Nc2ncnc3ccccc23)cc1	31	0	0	0	0	0
O=C(CN1CCN(C(=O)c2ccccc2)CC1)Nc1ncc(Br)cc1Br	0	-85	0	0	0	0
O=C(NCCN1CCOCC1)C1(C(F)(F)F)C/C(=C/CCO)CCCO1 (centres undefined)	-	-	-	0	-	0
O=[S+]([O-])(c1ccc2nsnc2c1)N1CCN([S+](=O)([O-])c2c(F)cccc2F)CC1	0	-	-	-	0	-
CN(CCc1ccccc1)C(c1cc2ccccc2o1)c1nnnn1C(C)(C)C (centres undefined)	-	-	-	-	-	70
CC1(C(=O)NS(=O)(=O)c2cccc(F)c2)CCN1C(=O)Cc1cccc2ccccc12 (centres undefined)	-	-	-	-	-	0
Cc1cc[n+](CC(=O)c2cccc([N+](=O)[O-])c2)c2ccccc12	34	0	0	-	0	-
COc1ccc(NC(=O)CSc2nnc(-c3nonc3NC(C)=O)n2C)cc1Cl	0	-	-	0	0	0
CC(=O)Nc1cccc(C(=O)NN2C(=O)NC3(CCC(C)CC3)C2=O)c1 (centres undefined)	-	0	0	0	-	0
O=C(CCN1C(=O)/C(=C/C=C/c2ccccc2)SC1=S)Nc1ccccn1	39	0	0	0	0	0
COC(=O)c1ccc(C(=O)NC2CCCc3c2cnn3-c2ccc(C)c(C)c2)cc1 (centres undefined)	35	0	0	0	0	0
CC(C(=O)Nc1ccccc1)N1C(=O)c2ccccc2C1=O (centres undefined)	32	0	0	0	0	0
Cc1cc(N/N=C/c2ccc(F)cc2)nc(NCc2ccccc2)n1	0	-100	0	0	0	0
COc1cccc(NC(=O)CSc2nnc3ccc(-c4ccncc4)nn23)c1	0	0	0	0	0	0
Cc1cc(C)cc(NC(=O)C(C)N2C(=O)c3ccccc3C2=O)c1 (centres undefined)	0	0	0	0	0	0
Cc1cc(CN2CCCC(CNC(=O)c3ccc(F)cc3)C2)cc(C)c1O (centres undefined)	0	0	0	0	0	0
SMILES	TRHR enhancer	KCNH2 3.1 block	KCNH2 WT inh	TRPML1 blocker	TRHR agonist	TRPML1 ag
COc1cccc(C2C=C(c3ccc(Br)s3)Nc3ncnn32)c1OC (centres undefined)	0	0	0	0	33	0
CC(C)Sc1nc2c(c(=O)[nH]1)C(c1cccs1)C1=C(CC(C)(C)CC1=O)N2 (centres undefined)	33	0	0	0	0	0
COc1cc2c(cc1OC)C(C(=O)Nc1ccccn1)C(c1cccnc1)N(C)C2=O (centres undefined)	0	0	0	-52	0	0
CCc1cccc2c1Sc1ccccc1CC2N1CCNCC1 (centres undefined)	-	-77	0	0	-	0
CCCOc1ccc(C(=O)N2CCN(Cc3ccc4c(c3)OCO4)CC2)cc1	0	0	0	0	0	0
CCOc1ccc2cc(S(=O)(=O)n3ccnc3C)ccc2c1	0	0	0	0	0	0
CN(C)CCCN1C(=O)c2cccc3c(Br)ccc(c23)C1=O	0	0	0	0	0	0
O=C(Cn1nc(C(=O)O)c2ccccc2c1=O)Nc1cc(C(F)(F)F)ccc1-n1cncn1	0	0	0	0	0	0
CCOc1ccc(NC(=O)Nc2cnccn2)cc1	36	0	0	0	0	0
O=C(Nc1ccccc1)c1ccc(Br)c(S(=O)(=O)N2CCCCC2)c1	0	-	-	0	0	0
COCc1c(C(=O)NCCc2ccc(OC(F)F)cc2)oc2ccccc12	-	0	0	0	-	0
CCSc1nnc(NC(=O)C(C)Sc2nc3ccccc3[nH]2)s1 (centres undefined)	36.2	0	0	0	0	0
COc1ccc(Oc2nc3c(c(=O)n(C)c(=O)n3C)n2Cc2ccc(Cl)cc2Cl)cc1	0	-	-	0	0	0
Cc1ccc(C)c(NC(=O)c2ccc3c(c2)CCN3S(C)(=O)=O)c1	0	0	0	?	0	0
O=C(CCCCCn1c(=S)[nH]c2cc3c(cc2c1=O)OCO3)NCCc1ccccc1	0	-87	0	0	0	0
O=[N+]([O-])c1ccc(CSc2nnc3ccccn23)cc1	0	0	0	0	0	0
O=C(CNS(=O)(=O)c1cccc(Cl)c1)Nc1ccc(-c2nc3ccccc3s2)cc1	0	-74	0	0	0	0
COc1cc(C(=O)NCC(=O)NCCN2C(=O)S/C(=C\c3ccccc3Cl)C2=O)cc(OC)c1OC	31	0	0	0	0	0
CCn1c(=O)c(C(=O)NNC(=O)c2ccccc2F)c(O)c2ccccc21	0	0	0	0	43	0
CCN1/C(=C/C(C)=C/c2sc3ccccc3[n+]2CC)Sc2ccccc21	0	0	0	0	0	0
COc1cc(CC(=O)OCC(=O)Nc2ccccc2C#N)cc(OC)c1OC	0	0	0	0	0	0
Cc1cccn2cc(COc3ccc(-c4ccccc4)cc3)nc12	0	-101	0	0	0	0
COC(=O)[C@H](C)[C@H](CC(C)C)NC(=O)[C@H](C)[C@H](CC(C)C)NC(=O)c1ccccn1	-	-	-	0	-	0
